From PubChem BioAssay AID651593 (National Center for Advancing Translational Sciences (NCATS), 2012)
Where “and” joins values, the source holds several entries; their conditions need not be identical. Equal values may be shown once. Screen size: about 1,100 compounds; about 860 (78%) were called active. Roughly 19% stayed inconclusive and do not appear here. The call rests on the fitted dose curve; in most records, active means well fitted activation curve with a large enough effect; inconclusive means small, poorly fitted or top-dose-only effect; inactive means flat fitted curve, though single readings scatter. The set was probably picked from earlier hits. Some of the results follow.
Potency means the concentration at half of the fitted maximal effect.

Experiment: qHTS of Nrf2 Activators: Hit Validation in Primary Assay; further: nearly all actives have a fitted effect of over 70% in size
Conditions: Nrf2/ARE reporter cell assay; Potency: activation; series mostly up to 46.1 µM
How it was run: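 Luminescence from Steady-Glo lysis reagent, read after 30 min, reported ARE-luciferase activity in AREc32_fluc stable cells. Compounds were tested at several concentrations, incubated 24 h at 37 °C with 5% CO2 following overnight seeding.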
With `O=c1cc(/C=C/c2ccccc2)oc2ccccc12` the Potency was 2.31 µM (active).
For `COc1cc(OC)c(NC(=O)c2ccco2)cc1Cl`, the Potency was 13 µM (active).
In the case of `N#Cc1sc2nc(-c3ccccc3)cc(C(F)(F)F)c2c1N`, the Potency is reported as 2.59 µM (active).
For `O=[N+]([O-])c1cnccc1-n1nnc2ccccc21`, the Potency was 18.4 µM (active).
For `CC(=O)Cn1nnc2sc(-c3ccccc3)cc2c1=O`, the Potency was 2.06 µM (active) and 5.8 µM (active).
With `O=C(CCNc1cc(Cl)cc(Cl)c1)c1cccs1` the Potency was 6.51 µM (active).
For `COc1ccc(C2CC(c3cccs3)=Nc3ccccc3S2)cc1OC` (centres undefined), the Potency was 20.6 µM (active).
With `CSc1ccccc1NC(=O)c1cc(-c2cccs2)on1` the Potency was 2.91 µM (active).
With `Cc1nc2ccccc2c(=O)n1NCc1cc(Br)cs1` the Potency was 2.59 µM (active).
In the case of `Clc1ccc(C=Cc2ccccn2)cc1`, the Potency is reported as 5.17 µM (active).
For `c1ccc(Cn2ncc3c(NCc4ccco4)ncnc32)cc1`, the Potency was 2.06 µM (active).
For `Cc1ccc(S(=O)(=O)c2nc(S(C)(=O)=O)sc2N2CCOCC2)cc1`, the Potency was 8.2 µM (active).
For `C/C(=N\NC(=S)Nc1cccc(C)c1)c1ccco1`, the Potency was 2.31 µM (active).
With `CSc1c(C#N)c(N)nc2sc(C(=O)c3ccccc3)c(N)c12` the Potency was 4.61 µM (active).
For `Cn1c(/C(C#N)=C(\O)c2cc(Cl)sc2Cl)nc2ccccc21`, the Potency was 2.31 µM (active).
For `O=C(NNC(=O)c1nc(Cl)ccc1Cl)c1ccc(F)cc1`, the Potency was 11.6 µM (active).
With `C(=Cc1cnnc2ccccc12)c1ccccc1` the Potency was 2.91 µM (active).
For `CCN(CC)CCNC(=O)C(Cl)=C1C(Cl)=C(Cl)C(Cl)=C1Cl`, the Potency was 3.66 µM (active).
In the case of `CN(C)CCN(C(=O)/C=C/c1cccs1)c1nc2c(F)cc(F)cc2s1`, the Potency is reported as 2.91 µM (active).
For `O=[N+]([O-])c1ccccc1C=CC=NN=Cc1ccccc1O`, the Potency was 3.26 µM (active).
For `CC(/C=C/c1ccco1)=N\NC(=O)CNc1ccc2ccccc2c1`, the Potency was 16.4 µM (active).
For `CC(C)N(C(=O)COC(=O)c1ccccc1C(=O)c1ccc(Cl)c([N+](=O)[O-])c1)C(C)C`, the Potency was 18.4 µM (active).
With `Cc1cc(Br)cn2c(Cc3ccccc3)c(-c3ccco3)nc12` the Potency was 16.4 µM (active).
For `CCn1nc(C)c(Br)c1-c1nc(-c2cccc(C)c2)no1`, the Potency was 8.2 µM (active).
With `Nc1nccc(-c2ccc(-n3cccc3)cc2)n1` the Potency was 13 µM (active).
In the case of `COC(=O)CSc1nc2ccccn2c(=O)c1C=O`, the Potency is reported as 20.6 µM (active).
For `O=[N+]([O-])c1ccc(NN=Cc2ccco2)nc1`, the Potency was 0.731 µM (active).
With `c1ccc(-c2nc3c4ccccc4ccn3c2Cc2ccsc2)cc1` the Potency was 5.8 µM (active).
In the case of `C1=C(c2ccc(-c3ccccc3)cc2)Nc2ncnn2C1c1ccco1` (centres undefined), the Potency is reported as 6.51 µM (active).
In the case of `Nc1ccc2c(c1)Cc1c(F)cccc1-2`, the Potency is reported as 18.4 µM (active).
For `Cc1cccc(-c2n[nH]c(=S)n2/N=C/C=C/c2ccco2)c1`, the Potency was 2.06 µM (active).
For `CC(C)c1ccc(NC(=O)c2cc(Br)ccc2Br)cc1`, the Potency was 5.8 µM (active).
With `O=C(Nc1cccnc1)C1(F)C(F)(F)C(F)(F)C(F)(F)C(F)(F)C1(F)F` the Potency was 14.6 µM (active).
For `Cn1c(CC2C(=O)Nc3ccc(Br)cc32)nc2ccccc2c1=O` (centres undefined), the Potency was “inactive”.
In the case of `COC(=O)c1sccc1NC(=O)c1ccc(Br)s1`, the Potency is reported as 7.31 µM (active).
In the case of `Cc1ccc(S(=O)(=O)/N=C(/NNC(=O)c2cccc(Cl)c2)c2ccccc2)cc1`, the Potency is reported as 18.4 µM (active).
For `CS(=O)(=O)c1nc(S(=O)(=O)c2ccc(Cl)cc2)c(N2CCN(CCO)CC2)s1`, the Potency was 8.2 µM (active).
With `O=C(Nc1cccc(/C=C/c2ccccn2)c1)c1ccc(-n2cncn2)cc1` the Potency was “inactive”.
With `COc1ccccc1NC(=O)c1cnc(SCC(=O)NCCc2ccccc2)n(C)c1=O` the Potency was 3.66 µM (active).
In the case of `O=[N+]([O-])c1ccccc1/C=N/Nc1nccnc1Cl`, the Potency is reported as 16.4 µM (active).
With `Cc1ccc(N=C/C(C(=O)C(F)(F)F)=C(\O)c2ccco2)cc1Cl` the Potency was 7.31 µM (active).
With `O=C(Nc1ccc(Br)c(Cl)c1)c1ccco1` the Potency was 2.06 µM (active).
In the case of `Cc1c(NC(=O)Nc2cccs2)cccc1[N+](=O)[O-]`, the Potency is reported as 11.6 µM (active).
For `S=C(NCc1ccco1)Nc1ccccn1`, the Potency was 9.2 µM (active).
In the case of `COC(=O)c1cc2nc(-c3ccccc3)cc(C(F)(F)F)n2n1`, the Potency is reported as 6.51 µM (active).
For `O=C(NC(=S)Nc1ccccc1O)c1ccccc1Cl`, the Potency was 2.31 µM (active).
For `COc1cccc(C(=O)Nc2cc(C)c3c(=O)oc4ccccc4c3n2)c1`, the Potency was 2.06 µM (active).
In the case of `Clc1ccc2nc(-c3ccco3)c(Cc3ccccc3)n2c1`, the Potency is reported as 23.1 µM (active).
With `c1ccc(CSc2nccc(-c3ccco3)n2)cc1` the Potency was 20.6 µM (active).
For `O=C(Nc1nc2ccccc2[nH]1)c1cccc([N+](=O)[O-])c1`, the Potency was 2.06 µM (active).
With `Cc1cccc(N=C2NC(=O)S/C2=C\c2ccco2)c1` the Potency was 3.26 µM (active).
With `O=c1[nH]c(/C=C/c2ccccc2[N+](=O)[O-])nc2ccccc12` the Potency was 0.411 µM (active).
In the case of `Cc1c(CN(C)C)c2c(n1C)C(=O)c1ccc(Br)cc1-2`, the Potency is reported as 5.17 µM (active).
With `O=C(CC(=O)c1ccccn1)c1ccccc1` the Potency was 3.66 µM (active).
In the case of `COC(=O)C1=C(C)N(C)C(=O)/C1=C\c1ccco1`, the Potency is reported as 2.06 µM (active).
For `O=C(Nc1cccc([N+](=O)[O-])c1)Nc1cccs1`, the Potency was 18.4 µM (active).
In the case of `COC(=O)c1sccc1NC(=O)c1ccc(OC)c(OC)c1`, the Potency is reported as 4.61 µM (active).
For `O=C(NC(=S)Nc1cc([N+](=O)[O-])ccc1Cl)c1ccccc1`, the Potency was 2.31 µM (active).
In the case of `O=c1cc(-c2cccc(Br)c2)oc2cccc(O)c12`, the Potency is reported as 5.8 µM (active).
With `Fc1cccc(Cl)c1/C=N/Nc1ccccn1` the Potency was 4.11 µM (active).
In the case of `O=C1/C(=C\c2ccc(Cl)cc2)CCC1CNc1ccc(Cl)cc1` (centres undefined), the Potency is reported as 3.66 µM (active).
For `CCCNc1ccc(-c2nc(-c3ccco3)no2)cc1[N+](=O)[O-]`, the Potency was 2.31 µM (active).
With `Cc1ccc2ccc(C3C(=O)c4ccccc4C3=O)nc2c1` the Potency was 1.64 µM (active).
With `O=C(NC(=S)Nc1cc(C(F)(F)F)ccc1Cl)c1ccccc1` the Potency was 2.91 µM (active).
For `CC(=O)Nc1ccc(N=Nc2ccccc2)cc1[N+](=O)[O-]`, the Potency was 3.66 µM (active).
In the case of `CC1(C)C(=O)OC(/C=C/c2cccc([N+](=O)[O-])c2)C(C)(C)C1=O` (centres undefined), the Potency is reported as 1.03 µM (active).
In the case of `c1ccc(-c2cnc(-c3ccccc3)nn2)cc1`, the Potency is reported as 13 µM (active).
With `O=[N+]([O-])c1cncc([N+](=O)[O-])c1Nc1cccc(O)c1` the Potency was 14.6 µM (active).
In the case of `O=c1cc(-c2ccccc2Cl)oc2c(Br)ccc(O)c12`, the Potency is reported as 6.51 µM (active).
For `COc1cc(/C=C/c2ccc3cccc(O)c3n2)cc(OC)c1OC`, the Potency was “inactive”.
In the case of `COc1cccc(NC(=O)c2cc(Cl)nnc2Cl)c1`, the Potency is reported as 18.4 µM (active).
In the case of `O=[N+]([O-])c1ccc(Cl)c(/C=N/n2c(-c3ccncc3)n[nH]c2=S)c1`, the Potency is reported as 11.6 µM (active).
With `Cc1ccc(Cn2c(/C=C/c3ccco3)nc3ccccc32)cc1` the Potency was 2.31 µM (active).
With `O=C(c1ccc(S(=O)(=O)Cc2ccccc2Cl)c([N+](=O)[O-])c1)N1CCOCC1` the Potency was 18.4 µM (active).
In the case of `O=C(/C=C/c1ccccc1Cl)Nc1nc(-c2cccs2)ns1`, the Potency is reported as 7.31 µM (active).
For `O=[N+]([O-])c1cccc(C=NN=Cc2ccccc2O)c1`, the Potency was 8.2 µM (active).
With `O=[N+]([O-])c1cccc(-c2cnc3ccccc3n2)c1` the Potency was 6.51 µM (active).
For `Cn1nc(C(=O)Nc2c(-c3ccccc3)nc3sccn23)c2ccccc2c1=O`, the Potency was 9.2 µM (active).
For `CCOC(=O)C(=Cc1ccccc1OC)C(=O)OCC`, the Potency was 16.4 µM (active).
In the case of `Cc1ccc(Sc2cnn(-c3ccccc3)c(=O)c2Cl)cc1`, the Potency is reported as “inactive”.
In the case of `NS(=O)(=O)c1ccc(NC(=O)c2cc(-c3cccs3)nc3ccccc23)cc1`, the Potency is reported as “inactive”.
With `CNC(=O)C1CCN(S(=O)(=O)c2c(C)noc2/C=C/c2ccccc2F)CC1` the Potency was 9.2 µM (active).
For `Nc1ccccc1C=C1Cc2ccccc2C1=O`, the Potency was 3.66 µM (active).
With `CN(N=Cc1ccccc1O)c1ccc2ccccc2n1` the Potency was 2.91 µM (active).
With `COc1ccc(Cl)cc1NC(=O)c1cc(C)no1` the Potency was 10.3 µM (active).
In the case of `O=C(/C=C/c1ccco1)Nc1ccc(Cl)c(-c2nc3cc(Cl)ccc3o2)c1`, the Potency is reported as 1.16 µM (active).
In the case of `Cc1ncc(N=Nc2ccccc2)c(-c2ccccc2)n1`, the Potency is reported as 3.66 µM (active).
With `Cc1cc(O)c(NC(=O)c2cc([N+](=O)[O-])ccc2Cl)cc1C` the Potency was 2.31 µM (active).
For `O=C(c1ccco1)c1cn(CC(=O)N2CCCc3ccccc32)c2ccccc12`, the Potency was “inactive”.
With `CCOc1cc(C=O)cc(N=Nc2cccc([N+](=O)[O-])c2)c1O` the Potency was 16.4 µM (active).
For `COc1cccc(C(=O)Oc2ccccc2/C=C\C(=O)c2cc3ccccc3o2)c1`, the Potency was 3.66 µM (active).
With `Cc1ccc2[nH]c(=O)c3cc(C(=O)N(C)Cc4ccco4)sc3c2c1` the Potency was 11.6 µM (active).
With `O=C(Cn1cnc2scc(-c3cccc([N+](=O)[O-])c3)c2c1=O)NCc1ccco1` the Potency was 7.31 µM (active).
For `COc1cccc(NC(=O)c2nc(SC)ncc2Cl)c1`, the Potency was 2.91 µM (active).
In the case of `COC(=O)c1sccc1NC(=O)c1ccccc1F`, the Potency is reported as 18.4 µM (active).
For `O=C(Nc1cc(-c2nc3ncccc3o2)ccc1Cl)c1cccs1`, the Potency was 4.11 µM (active).
In the case of `O=C(/C=C/c1ccco1)Nc1ccccc1N1CCCCC1`, the Potency is reported as 1.16 µM (active).
With `Cc1ccc(C)c(NC(=O)COC(=O)c2cc(=O)c3ccccc3o2)c1` the Potency was 20.6 µM (active).
For `COC(=O)c1sccc1NC(=O)c1csc(C)c1`, the Potency was 4.61 µM (active).
